# PubChem BioAssay AID743099 (Vanderbilt Specialized Chemistry Center, 2013)
# The source made the active and inactive calls. No rule for the calls is given here.
# Target: Muscarinic acetylcholine receptor M2 (Homo sapiens) (UniProt P08172)
# Assay: human M2 receptor modulation in M5 NAM selectivity check, counter-screen for M5 NAM project, cell-based, CHO-K1 hM2/Gqi5, Fluo-4 calcium flux, ACh EC20 (AID 743099)
# Details: series mostly up to 30 µM
# Sequence of Muscarinic acetylcholine receptor M2 (Homo sapiens) (P08172 whole entry, looked up): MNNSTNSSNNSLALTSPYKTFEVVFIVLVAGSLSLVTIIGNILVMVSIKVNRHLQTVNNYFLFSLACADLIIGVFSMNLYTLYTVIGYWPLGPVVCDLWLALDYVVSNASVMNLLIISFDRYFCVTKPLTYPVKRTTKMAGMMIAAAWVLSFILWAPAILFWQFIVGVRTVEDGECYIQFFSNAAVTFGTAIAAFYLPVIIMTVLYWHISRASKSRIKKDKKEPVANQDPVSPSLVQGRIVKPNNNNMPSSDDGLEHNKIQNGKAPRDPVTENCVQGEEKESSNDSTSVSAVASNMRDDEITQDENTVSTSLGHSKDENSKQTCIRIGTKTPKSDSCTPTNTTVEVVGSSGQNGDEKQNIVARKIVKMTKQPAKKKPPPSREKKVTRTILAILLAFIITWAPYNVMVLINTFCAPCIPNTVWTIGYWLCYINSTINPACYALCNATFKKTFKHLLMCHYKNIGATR
row,SMILES,outcome
1,O=C(c1ccc(F)c(F)c1)N1CCN2C(=O)c3ccccc3C12c1ccc(Cl)cc1 (stereo not given),inactive
2,O=C(c1cc(F)cc(F)c1)N1CCN2C(=O)c3ccccc3C12c1ccc(Cl)cc1 (stereo not given),inactive
3,O=C(c1ccc(F)cc1)N1CCN2C(=O)c3ccccc3C12c1ccccc1 (stereo not given),inactive
4,O=C(c1ccc(F)c(F)c1)N1CCN2C(=O)c3ccccc3C12c1ccccc1 (stereo not given),inactive
5,O=C(c1ccc(F)c(F)c1)N1CCN2C(=O)c3ccccc3[C@@]12c1ccc(Cl)cc1,inactive
